# Assay outcomes (PubChem)
# This excerpt belongs to a sample that is enriched for hits.
# 14-3-3g Raf = modulators of 14-3-3 gamma protein binding, primary screen, biochemical, fluorescence polarization | 14-3-3 protein gamma (Homo sapiens), P61981 | FP, 14-3-3gamma / TMR-pS259-Raf peptide binding | inhibition, % at 40 µM | 160,000 tested, 0.19% active; in the data active = inhibition above about 30%;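 also: 0% = protein plus tracer without compound and 100% = blank with tracer alone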
# Target sequence (P61981 whole entry, looked up): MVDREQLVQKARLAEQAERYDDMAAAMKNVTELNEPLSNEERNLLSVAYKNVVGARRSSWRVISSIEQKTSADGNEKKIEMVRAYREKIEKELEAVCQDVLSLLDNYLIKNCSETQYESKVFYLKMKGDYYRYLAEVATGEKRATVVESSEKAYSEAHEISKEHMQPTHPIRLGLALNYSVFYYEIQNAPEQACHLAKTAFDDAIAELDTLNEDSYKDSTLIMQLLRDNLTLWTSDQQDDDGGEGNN
# The depositor's hits bear a star; ! = repeats disagree.
SMILES,14-3-3g Raf
CC(=O)[C@]1(O)Cc2c(O)c3c(c(O)c2[C@@H](O[C@H]2C[C@H](N)[C@H](O)[C@H](C)O2)C1)C(=O)c1ccccc1C3=O,117*
C=CCOC(=O)C1=C(C)NC2=C(C(=O)CCC2)C1c1cccc(F)c1 (stereo not drawn),6
CCOc1ccc(C2Nc3ccccc3-c3nnc(SCC)nc3O2)cc1 (stereo not drawn),0
C=C(C)CNCC1OCCc2ccccc21 (stereo not drawn),-2
Cc1ccc(N(C)S(=O)(=O)c2ccc3[nH]cc(C(=O)NCc4ccccn4)c(=O)c3c2)cc1C,-3
CCCSc1nnc2c(n1)OC(c1ccncc1)Nc1ccccc1-2 (stereo not drawn),-9
COCCCNC(=O)c1c[nH]c2ccc(S(=O)(=O)N(C)c3c(C)cccc3C)cc2c1=O,-10
CC(=O)Oc1ccc2cc(NC(=O)c3ccc(C)cc3)c(=O)oc2c1,0
Cc1cccc(C(=O)Nc2cccc(NC(=O)c3cccc(C)c3)c2)c1,45*
COc1ccccc1-n1nnnc1SCc1cc2c(cc1Br)OCO2,50*
O=C(Cn1ccc2ccccc2c1=O)NCCN1CCOCC1,-6
COc1cc(OC)cc(-n2c(=O)c3sccc3n(Cc3ccc(Cl)cc3)c2=O)c1,-5
Fc1ccccc1C1C=C(c2cccnc2)Nc2nc3ccccc3n21 (stereo not drawn),47*
O=C(O)Cn1c2ccccc2c2nn3cc(-c4ccccc4)nc3nc21,119*
O=C1c2ccccc2C(=O)N1c1ccc(Cl)cc1,0
CC(C)(C)NC(=O)CSc1nsc(SCC(=O)NC(C)(C)C)c1C#N,-1
COc1ccc(OC)c(C2CC(c3ccc(C)cc3)Nc3ncnn32)c1 (stereo not drawn),-4
Cc1ccc(NC(=O)c2ccccc2Cl)c(C(=O)c2ccccc2)c1,-35
Cc1cc(NC(=O)C2CC2)nc2c1c(=O)oc1ccccc12,-92
Cc1ccc2cc3cc(C(=O)NC4CCN(Cc5ccccc5)CC4)oc3nc2c1,-13
Cc1ccc(C(=O)Nc2cccc(-c3nc4cc(C)ccc4o3)c2)c(Cl)c1,-62
CCc1ccccc1NC(=O)C1CCN(S(=O)(=O)c2ccc(OC)c(OC)c2)CC1,0
CC(Nc1cc(N2CCN(S(=O)(=O)c3ccccc3)CC2)ccc1[N+](=O)[O-])C12CC3CC(CC(C3)C1)C2 (stereo not drawn),0
CN(C)CCCN1C(=O)CCn2c3c(c4cccc1c42)CCCC3,-49
Cc1ccc(Cc2c(C)nc3c(C(=O)NCc4cccnc4)cnn3c2C)cc1,-5
SMILES,14-3-3g Raf
COc1ccc(-c2ccc3c(N)c(C(=O)Nc4ccc5c(c4)OCCO5)sc3n2)cc1,-3
OCCN1CCOCCN(CCO)CCN(CCO)CC1,147*!
COc1ccc(-c2ccc(CCC(=O)O)n2-c2ccc3ccccc3c2)cc1,-71
CC(=O)Nc1cc2c(cc1Cl)C(=O)c1ccccc1C2=O,-20
CSc1nnc2c(n1)OC(c1ccc(OCc3ccccc3)cc1)Nc1ccccc1-2 (stereo not drawn),33*
Clc1cc2c(cc1CSc1nnnn1-c1ccccc1)OCO2,-1
Cc1ccc(Nc2ccc3c4c(cc(=O)n3C)-c3ccccc3C(=O)c24)cc1,-160
Cc1nccn1CC(=O)N1c2ccccc2Sc2ccccc21,-11
Cc1cc2cc(CCNC(=O)C3CC3)c(=O)[nH]c2cc1C,-6
COc1ccc(C=Nc2ccc3nc(-c4ccccc4)[nH]c3c2)cc1OC,-11
CCn1c2ccc(Cl)cc2c2nc3ccccc3nc21,-7
CCc1ccc(C2=CC(c3cccc(C)c3)n3nnnc3N2)cc1 (stereo not drawn),-6
Cc1cccc(N(CC(=O)NC2CC3CCC2C3)S(=O)(=O)c2ccccc2)c1C (stereo not drawn),1
CCOC(=O)C1=C(C)NC(C)=C(C(=O)OCC)C1c1ccc(-c2ccccc2Cl)o1,-19
NC(=O)c1c(NC(=O)c2ccc(F)cc2)sc2c1CCCC2,-12
CCN(CC)C(=O)c1ccc2c(c1NCCO)C(=O)c1ccccc1C2=O,-311
Cc1ccc2cc3cc(C(=O)N4CCN(C5CCCCC5)CC4)oc3nc2c1,17
CCC1CCCCN1C(=O)Cn1c(=O)c2ccccc2n(CC)c1=O (stereo not drawn),2
O=C(NCCc1ccccc1)c1cccn2c(=O)c3cc(Cl)ccc3nc12,-8
O=C(Cn1cnc2sc3c(c2c1=O)CCCC3)NCC(=O)Nc1ccc(Cl)cn1,3
O=C(Nn1cnnc1)C(Sc1ccccc1)c1ccccc1 (stereo not drawn),1
CC(C)N=c1cc2n(-c3ccc(Cl)cc3)c3ccccc3nc-2cc1Nc1ccc(Cl)cc1,97*
CCN(CC)S(=O)(=O)c1ccc(C(=O)N2CCN=C2SCc2ccc(Br)cc2)cc1,-7
Cc1cccc(C)c1N(C)S(=O)(=O)c1ccc2[nH]cc(C(=O)NCc3ccccn3)c(=O)c2c1,44*
Cc1ccc(OCCn2cc(C(=S)N3CCOCC3)c3ccccc32)cc1C,-8
SMILES,14-3-3g Raf
Cc1cccc(C)c1NC(=O)CSc1nc2ncc(Br)c(C)c2[nH]1,-44
CCCSc1nnc2c(n1)OC(c1ccc(Cl)cc1)Nc1ccccc1-2 (stereo not drawn),-20
NCCNc1ccc2c3c(cccc13)C(=O)N(c1ccc(Cl)cc1)C2=O,63*
Nc1c2c3c(c(Cl)ccc3[nH]c1=O)C(=O)c1ccccc1-2,-4
Cc1cccc(NC(=O)CSc2n[nH]c(CC(C)C)n2)c1,2
Nc1ccc(C(=O)Nc2ccc(N)cc2N)cc1,-33
COc1ccc(-c2cc(C(F)(F)F)n3nc(C(=O)Nc4ccccc4C)cc3n2)cc1,-12
Cc1c(C(=O)N2CCCCCC2)sc2ncn(CC(=O)N3CCCCC3)c(=O)c12,-18
Cc1nc(N=Nc2ccc(S(=O)(=O)O)cc2S(=O)(=O)O)c(COP(=O)(O)O)c(C=O)c1O,35*
COc1cc(NS(=O)(=O)c2ccc3[nH]c(=O)sc3c2)cc(OC)c1OC,1
COc1ccc(OC)c(NC(=O)Cc2cn(C)c3ccccc23)c1,0
CCN1/C(=C/c2ccc3ccccc3[n+]2CC)Sc2ccc(C)cc21,-236
C=CCSc1nnc2c(n1)OC(c1ccc([N+](=O)[O-])cc1)Nc1ccccc1-2 (stereo not drawn),-41
CNc1c(C(=O)O)ccc2c1C(=O)c1ccccc1C2=O,-149
N=c1n(CCN2CCCCC2)c2ccccc2n1CC(=O)c1ccco1,-21
O=[N+]([O-])c1cccc(C2=NN(c3nc(-c4ccc(S(=O)(=O)N5CCCC5)cc4)cs3)C(c3ccc(F)cc3)C2)c1 (stereo not drawn),-26
Cc1ccc(C)c(Nc2c([N+](=O)[O-])ccc3nonc23)c1,-13
O=C1Nc2cc(C(=O)N3CCOCC3)ccc2SC1N1CCOCC1 (stereo not drawn),38*!
Cc1cccc(C)c1NC(=O)C(c1ccc(F)cc1)N1C(=O)CC1c1ccco1 (stereo not drawn),-4
C=CCNC(=O)c1sc(=S)n(CCc2ccccc2)c1N,-1
CC(=O)Nc1cc(C(=O)NCCN2CCCCCC2)ccc1Sc1ccc(F)cc1,-13
Clc1ccc(Sc2c(-c3ccccc3)nc3ncccn23)cc1,39*
COCCCNC(=O)Cn1c(=O)oc2cc(Cl)ccc21,-5
